From PubChem BioAssay (NCATS)
Inconclusive results are not listed. Where a call stands in place of a potency, no number is given. The source made the active and inactive calls. Calls come from the whole dose curve; as a rule, active = well fitted cell-killing curve with a large enough effect; inconclusive = small, poorly fitted or top-dose-only effect, or effect the other way; inactive = flat fitted curve, though single readings scatter.

Assay: qHTS of pediatric cancer cell lines to identify multiple opportunities for drug repurposing: Confirmatory screen for Rh18 cells (AID 1347125); note: nearly all actives have a fitted effect of over 55% in size
Conditions: Rh18 rhabdomyosarcoma cells, viability; series mostly up to 45.9 µM
Text: Drug repurposing or repositioning has been offered as a strategy for drug development in oncology programs. This approach has special potential for childhood cancers and other rare or orphan diseases, where the expected return on new drug development has been a disincentive to pharmaceuticals.
In this project we exploit the poly-pharmacology of drugs to discover new indications via phenotypic screening of a panel of 19 well-characterized cell lines derived from solid tumors seen in children and adolescents. The goal is to identify approved drugs with previously unrecognized anticancer properties that has the potential to reveal new mechanisms and biological processes involved in carcinogenesis or drug resistance. We employed a titration-based paradigm (quantitative high-throughput screening or qHTS), where all compounds were tested at multiple concentrations for their effect on cell viability. Concentration-response curves (CRCs) were derived directly from the primary screen, and both potency and efficacy values were used to identify compounds with robust bioactivity profiles. We screened the NIH Chemical Genomics Center (NCGC) Pharmaceutical Collection (NPC) and Mechanism Interrogation Plate (MIPE) small molecule collections of approved and investigational compounds against these cell lines; and measured metabolically active cells after 48 hours of compound treatment as a proxy for cell viability.
Assay Submitter: Nathalia J. Martinez, National Center for Advancing Translational Sciences, National Institutes of Health, Rockville, MD, USA; email: natalia.martinez@nih.gov
[1] Shen, M et al. Quantitative high-throughput phenotypic screening of pediatric cancer cell lines identifies multiple opportunities for drug repurposing. Oncotarget 2017 Dec 19;9(4):4758-4772. PMID 29435139.
The cells were obtained from University of North Carolina (UNC), Pediatric Preclinical Testing Program (PPT), and Coriell Institute (CI).
qHTS cell viability assay:
Cells were assayed in growth media at a density of 500-1,000 cells/well. Five microliters of cells were dispensed into 1,536-well, white, solid-bottom, TC-treated plates (Greiner Bio One) using a multidrop dispenser and incubated at 37 degrees C, 5% CO2, under a humidified atmosphere for 5 hours. Twenty-three nanoliters of compounds and controls (neutral control DMSO or positive control bortezomib at final concentration of 2.3 µM) were subsequently transferred by Kalypsys pintool. For primary screens, the MIPE collection was tested at 11-point dilutions (final concentrations range from 0.78 nM to 46 µM) and the NPC collection at 8-point dilutions (final concentrations range from 0.59 nM to 46 µM). Compounds tested in follow-up screens were assayed at 11-point dilutions. Cells were incubated for 48 hours, followed by addition of 3 µL of CellTiter-Glo (Promega). After a 15 min incubation at room temperature, samples were analyzed for luminescence intensity using a ViewLux High-throughput CCD imager equipped with clear filters.
Potency is the fitted concentration of half-maximal effect.

| SMILES | Potency |
| --- | --- |
| O=C(Nc1cccc(Br)c1)c1cccc(S(=O)(=O)N2CCCCCC2)c1 | inactive |
| CN[C@@H](C)C(=O)N[C@H]1CN(C(=O)CC(C)C)CC[C@H]2CC[C@@H](C(=O)NC(c3ccccc3)c3ccccc3)N2C1=O | inactive |
| CO[C@H]1C[C@@H]2CC[C@@H](C)[C@@](O)(O2)C(=O)C(=O)N2CCCC[C@@H]2C(=O)O[C@H]([C@H](C)C[C@@H]2CC[C@H](OCCO)[C@H](OC)C2)CC(=O)[C@H](C)C=C(C)[C@@H](O)[C@@H](OC)C(=O)[C@H](C)C[C@H](C)C=CC=CC=C1C | inactive |
| CC[C@]1(O)C[C@@H]2CN(CCc3c([nH]c4ccccc34)[C@@](C(=O)OC)(c3cc4c(cc3OC)N(C=O)[C@@H]3C45CCN4CC=C[C@](CC)([C@H]45)[C@@H](OC(C)=O)[C@]3(O)C(=O)OC)C2)C1 (stereo not given in full) | inactive |
| CNC1CCC(N(Cc2cccc(-c3ccncc3)c2)C(=O)c2sc3c(F)ccc(F)c3c2Cl)CC1 (stereo not given) | inactive |
| Nc1ncnc2c1ncn2[C@@H]1O[C@@H](CO)[C@H](O)[C@H]1O | inactive |
| O=C(NCc1ccncc1)C12C[C@H]3C[C@@H](C1)CC(c1ccc(Cl)cc1)(C3)C2 | inactive |
| CN(C)C1CCN(C(=O)c2ccc(NC(=O)Nc3nc(N4CCOCC4)nc(N4CCOCC4)n3)cc2)CC1 | 293 nM (active) |
| COc1cc(N2CCC(N3CCN(C)CC3)CC2)ccc1Nc1ncc(Cl)c(Nc2ccccc2S(=O)(=O)C(C)C)n1 | 3290 nM (active) |
| CC=C(C)C(=O)O[C@H]1C(C)=C[C@]23C(=O)[C@@H](C=C(CO)[C@@H](O)[C@]12O)[C@H]1[C@@H](C[C@H]3C)C1(C)C | inactive |
| CO[C@H]1C=CC=C(C)C(=O)NC2=CC(=O)C(NCCN(C)C)=C(C[C@@H](C)C[C@H](OC)[C@@H](O)[C@@H](C)C=C(C)[C@@H]1OC(N)=O)C2=O | 1850 nM (active) |
| COc1cccc(-c2cc(=O)c3ccccc3o2)c1N | inactive |
| CC(C)(C(=O)NCC(F)(F)C(F)(F)F)C(=O)N[C@@H]1C(=O)Nc2ccccc2-c2ccccc21 | inactive |
| O=C1C(Cl)=C(NCCN2CCOCC2)C(=O)c2ncccc21 | 3290 nM (active) |
| COc1cc2ncnc(Nc3ccc(F)c(Cl)c3)c2cc1OCCCN1CCOCC1 | 38000 nM (active) |
| C=C1C(=O)[C@@]23C(CC[C@@H]1[C@H]2O)[C@@]12CO[C@]3(O)[C@@H](O)[C@@H]1C(C)(C)CC[C@@H]2O (stereo not given in full) | 14700 nM (active) |
| N[C@@]1(C(=O)O)CS(=O)(=O)[C@H]2[C@H](C(=O)O)[C@H]21 | inactive |
| CO[C@H]1C[C@@H]2CC[C@@H](C)[C@@](O)(O2)C(=O)C(=O)N2CCCC[C@@H]2C(=O)O[C@H]([C@H](C)C[C@@H]2CC[C@H](OP(C)(C)=O)[C@H](OC)C2)CC(=O)[C@H](C)C=C(C)[C@@H](O)[C@@H](OC)C(=O)[C@H](C)C[C@H](C)C=CC=CC=C1C | inactive |
| O=C(O)CCC1CCC(c2cc(F)ccc2F)(S(=O)(=O)c2ccc(Cl)cc2)CC1 (stereo not given) | 29300 nM (active) |
| O=C1c2ccccc2-[n+]2ccc3c([nH]c4ccccc43)c21 | 2330 nM (active) |

| SMILES | Potency |
| --- | --- |
| CCc1ccc(OCc2ccccc2C(=O)Nc2ccc3nc(C)cc(N)c3c2)cc1 | 8270 nM (active) |
| O=C1NC(=O)C(=Cc2ccc3c(c2)OC(F)(F)O3)S1 | inactive |
| CC(=O)Oc1cc2c(s1)CCN(C(C(=O)C1CC1)c1ccccc1F)C2 (stereo not given) | inactive |
| NS(=O)(=O)c1cccc2c1C(=O)c1cccc(O)c1C2=O | 2330 nM (active) |
| CCOc1ccc(Nc2nc(-c3c(C)nc4ccccn34)cs2)cc1 | inactive |
| CCCCCCCCCCCC1=C(O)C(=O)C=C(O)C1=O | inactive |
| Cc1nnc(C(C)C)n1C1C[C@H]2CC[C@@H](C1)N2CC[C@H](NC(=O)C1CCC(F)(F)CC1)c1ccccc1 (stereo not given in full) | 6570 nM (active) |
| CC(=NNC(=S)N1CCC1)c1ccccn1 | inactive |
| COc1ccc(-c2coc3cc(O)cc(O)c3c2=O)cc1 | inactive |
| CC(C)n1nc(-c2ccc3oc(N)nc3c2)c2c(N)ncnc21 | 1650 nM (active) |
| Oc1ccc(C2CCN(c3ccnc4ccccc34)CC2)cc1O | inactive |
| CC1(C)S[C@H]2[C@H](NC(=O)[C@@H](N)c3ccc(O)cc3)C(=O)N2[C@@H]1C(=O)O | inactive |
| CC1(C)CCC[C@@]2(C)[C@@H]1CC[C@@]1(C)OC(=O)C[C@H]21 | inactive |
| O=C(O)c1ccc(-c2c[nH]c3ncc(-c4ccccc4)cc23)cc1C1CCCC1 | inactive |
| COc1cc2nc(-c3ccc(N4CCN(C)CC4)cc3)nc(NCCN3CCOCC3)c2cc1OC | 293 nM (active) |
| COc1ncc(-c2ccc3nccc(-c4ccnnc4)c3c2)cc1NS(=O)(=O)c1ccc(F)cc1F | 104 nM (active) |
| Cc1[nH]c(C=C2C(=O)Nc3ccc(S(=O)(=O)Cc4c(Cl)cccc4Cl)cc32)c(C)c1C(=O)N1CCC[C@H]1CN1CCCC1 | 26100 nM (active) |
| OC[C@H]1O[C@@H](n2cnc3c2NC=NC[C@@H]3O)C[C@H]1O | inactive |
| COc1ccc(-c2nc(N3CCOCC3)c3sc(CN(C)c4ncc(C(=O)NO)cn4)cc3n2)cn1 | 1170 nM (active) |
| CC1(C)O[C@H]2C[C@@H]3[C@H]4CCC5=CC(=O)C=C[C@]5(C)[C@@]4(F)[C@@H](O)C[C@]3(C)[C@]2(C(=O)CO)O1 | inactive |
